The results in this text go back to PubChem BioAssay (NCI).

Compounds without any hit were thinned out: in the full panel of roughly 83,000, 20% have a hit.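 Growth was measured after 48 h exposure to one concentration of compound in 96-well plates. Values under 10 count as active.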 Values without a mark were called inactive. Activity calls are given as the source filed them.

The test system of the assay is COLO 205 colon. Briefly: NCI-60 one-dose screen, 48 h (100 = growth as untreated, 0 = no growth, -100 = all killed). Particulars: 10 µM unless noted. As for the experimental part: Cells are grown in 96 well plates and exposed to the test compound for 48 hours. Compounds are tested at a single concentration, which is 10^-5 M for most compounds. The reported endpoint is percent growth (GI% or GIPRCNT), where numbers from 0 - 100% represent growth inhibition, and numbers from -100% - 0 represent cell death. For example, a value of 40 represents 60% growth inhibition. A value of 0 means no net growth occurred over the course of the experiment. A value of -40 indicates 40% of cells at the beginning of the experiment died by the end of the experiment. A value of -100 means all cells are dead at the end of the experiment.
NCI-60 Human Tumor Cell Lines Screen was performed using the standard one-dose NCI protocol, which is described in more detail at https://dtp.cancer.gov/discovery_development/nci-60/default.htm.
Compounds with GIPRCNT values below 10 were considered active. Activity score was based on GIPRCNT using the following formula: […]
Score is 0 for GIPRCNT values of 100 or above, 50 for GIPRCNT values of 0, and 100 for GIPRCNT values of -100.
For `Cc1nc2ccccc2n1-c1ncnc2c1CC(C)c1ccccc1N2C` (stereo not given), the growth is 88%.
As for `C=C1C(=O)O[C@H]2[C@H]1CC/C(COC(=O)CSCC(=O)OC/C1=C/CC[C@@]3(C)O[C@H]3[C@H]3OC(=O)C(=C)[C@@H]3CC1)=C\CC[C@@]1(C)O[C@@H]21`, the growth was -54.9% (active).
Under `NC1=NC(c2cccc(Br)c2)c2sc3ccc(Cl)cc3c2N1` (stereo not given) stands 100%; under `CSc1ccc2c(c1)c(CCN)c(C)n2Cc1ccc(Cl)c(Cl)c1`, -75.8% (active); under `C/C(=N/NC(N)=S)c1sc(Nc2cccc(Cl)c2)nc1C`, 84.9%.
Consider `CC1=C(SCCC(=O)OC(C[Se]C2=C(C)C(=O)c3ccccc3C2=O)C(=O)NC(C)(C)C)C(=O)c2ccccc2C1=O` (stereo not given), for which the growth is -86.4% (active).
Under `O=C(N/N=C/c1ccc(Cl)cc1)c1ccc(C(F)(F)F)nc1Nc1cccc(C(F)(F)F)c1` stands -12.6% (active).
Then `COc1cc(C(=O)c2cnc(-c3cccc4[nH]ccc34)[nH]2)cc(OC)c1OC`, with -36.9% (active); and `CCCCC[C@H](O)C/C=C1/C(=O)C=C[C@@H]1C/C=C\CCCC(=O)O`, with 78%; and `O=CN(SSN(C=O)C1CCCCC1)C1CCCCC1`, with 113%.
Then `Cc1nc2ccccc2c(/C=C/c2ccccc2)c1C(=O)/C=C/c1ccc(C(F)(F)F)cc1`, with -25.7% (active); and `COc1ccc(CNC(=O)[C@H](O)[C@@H](N)Cc2ccccc2)cc1`, with 114%.
For the compound `CC(=O)O.CN1[CH-]N(Cc2ccc(C#N)cc2)c2ccccc21.[Ag+]`, the growth was 54%.
In the case of `O=c1[nH][n+](-c2ccc(Br)cc2)no1`, the growth was 56.2%.
Under `O=C(/C=C/c1sc(Cl)nc1Cl)c1ccccc1` stands 87.4%.
Then `CC(=O)CC(c1cccs1)c1c(-c2ccccc2)[nH]c2ccccc12` (stereo not given), with 107%.
`CC(C)C(=O)Nc1ccc(-c2nc(-c3cccc(OCCN4CCOCC4)c3)c(-c3ccnc(Br)c3)[nH]2)cc1`: the growth was 43.3%.
Then `Cc1nc(/N=C(\N)NC(=O)Nc2ccccc2Cl)sc1C`, with 12.2%.
For `c1ccc2cc(C[n+]3ccn(CCCCCCCCCCCCn4cc[n+](Cc5ccc6ccccc6c5)c4)c3)ccc2c1`, the growth is -67.5% (active).
As to `c1cc(NCCc2ccncc2)nc(-n2cnc3ccccc32)c1`, the growth is 123%.
Under `C/C(=C(/c1ccccc1)c1ccc(N2C(=O)c3cccc4c(N5CCN(C)CC5)ccc(c34)C2=O)cc1)c1ccccc1` stands 81.1%.
With `COc1cc(Nc2nc(NCCN)nc3cc[nH]c(=O)c23)cc(OC)c1`, the growth was 55.3%.
Under `CCCCOc1nc2c(C)cccc2cc1-c1cc(-c2ccc(Cl)cc2)nc(-c2ccc(Cl)cc2)c1` stands 111%; under `CCN(CC)Cc1cc(Nc2c3ccc(Cl)cc3nc3ccc(OC)cc23)ccc1O`, 5.97% (active); under `Cc1ccc(C(=O)NN2C(=O)CSC2c2cccc([N+](=O)[O-])c2)cn1` (stereo not given), 105%.
As for `O=C1c2cccc3cccc(c23)C(=O)N1Nc1nc(NC2CCCCC2)nc(N2CCOCC2)n1`, the growth was 107%.
Under `O=c1ccc(N=Nc2ccc([N+](=O)[O-])cc2)ccc1O` stands 16.7%; under `Cc1cccc2c1S/C(=C/c1ccc([N+](=O)[O-])cc1)C2=O`, 114%.
Under `O=C(Nc1ccc(OS(=O)(=O)c2ccc(F)cc2)cc1)c1ccc(Cl)cc1` stands 114%.
For `Cc1nc2ccccc2c(/C=C/c2ccc(Cl)cc2)c1C(=O)/C=C/c1cccs1`, the growth was 82%.
Turning to `COc1ccc(NC2=C(Br)C(=O)C(C)=C(C)C2=O)cc1`, the growth is 115%.
With `COc1ccc2c(c1)C(C)Cc1c(ncnc1-n1c(C)nc3ccccc31)N2C` (stereo not given), the growth was -11.3% (active).
Then `CCOC(=O)c1cnn2c3ccccc3n(S(=O)(=O)c3ccc(OC)cc3)c12`, with -19.4% (active); and `C=C1C(=O)O[C@H]2[C@H]1CC/C(COC(=O)C(C)c1ccc(CC(C)C)cc1)=C\CC[C@@]1(C)O[C@@H]21` (stereo not given in full), with -10.1% (active).
Under `COc1cc(/C=N/NC(=O)c2ccc(C)nc2)cc(OC)c1OC` stands 108%; under `CC(=O)CC(c1ccccc1)c1c(C)[nH]c2ccccc12` (stereo not given), 107%.
In the case of `CN1C(=O)CNC(=O)[C@H](NC(=O)c2nc3ccccc3cc2O)CSSC[C@H]1C(=O)NCCCc1nc2ccccc2cc1O`, the growth was -9.63% (active).
For the compound `CN(C)c1ccc(/C=N\Nc2cc(=O)[nH]c3ccc(Cl)cc23)cc1`, the growth is 112%.
Under `O=C(N/N=C/[C@H](O)[C@H](O)[C@H](O)CO)c1ccc(NC(=O)c2cccnc2)cc1` stands 112%; under `O=C(CCN1C(=O)/C(=C/c2ccc(O)cc2)SC1=S)Nc1ccccc1`, 125%.
